# Measured values from PubChem BioAssay (EPA / NIEHS).
# Results filed as inconclusive are left out. The source made the active and inactive calls. Rule for the calls: active = hit-call score of the fitted dose curve at least 0.9, where 1 is the maximum; inconclusive = response in the unintended direction; inactive = score below 0.9.
# Target: Hepatocyte nuclear factor 4-alpha (Homo sapiens) (UniProt P41235)
# Experiment: ATG_HNF4a_TRANS: Attagene TRANS-FACTORIAL HepG2 Assay for human Hepatocyte Nuclear Factor 4 alpha (HNF4a) (AID 2282982)
# Settings: HepG2 HNF4a transactivation reporter, mRNA readout
# Procedure: ATG_TRANS is a cell-based, multiplexed-readout assay that uses HepG2, a human liver cell line, with measurements taken at 24 hours after chemical dosing in a 24-well plate.ATG_HNF4a_TRANS is one of 30 assay component(s) measured or calculated from the ATG_TRANS assay. It is designed to make measurements of mRNA induction, a form of inducible reporter, as detected with fluorescence intensity signals by Reverse transcription polymerase chain reaction (RT-PCR) and Capillary electrophoresis technology.Data from the assay component ATG_HNF4a_TRANS was analyzed into 1 assay endpoint. This assay endpoint, ATG_HNF4a_TRANS, was analyzed in the positive analysis fitting direction relative to DMSO as the negative control and baseline of activity. Using a type of inducible reporter, measures of mRNA for gain-of-signal activity can be used to understand the reporter gene at the transcription factor-level as they relate to the gene HNF4A. Furthermore, this assay endpoint can be referred to as a primary readout, because this assay has produced multiple assay endpoints where this one serves a reporter gene function. To generalize the intended target to other relatable targets, this assay endpoint is annotated to the nuclear receptor intended target family, where the subfamily is orphan.
# Human liver HepG2 cells are transiently transfected with multiple reporter transcription units (MRTUs) in 6-well plates using FuGene 6 reagent (Roche; 3 ml FuGene/1 mg DNA). The MRTU constructs are regulated by a cis-regulating element (promoter). […] A major difference between the CIS and TRANS system is that in CIS activities of endogenous TFs are measured, whereas the TRANS assay evaluates changes in activities of exogenous, chimeric NR-Gal4 proteins. […] At the end of 24 hour incubation, total RNA was isolated using TriZol reagent (Invitrogen). The isolated RNA is then reverse-transcribed using oligo(dT) primer and Mo-MLV reverse transcriptase (Invitrogen) with DNAse I (Ambion) treatment for 30 min. The one-tenth of the produced cDNA was amplified by PCR using Taq DNA polymerase (Invitrogen) and two reporter sequence-specific primers. The PCR products were fluorescently labeled by primer extension with 6-arboxyfluorescein (6-FAM) 5'-labeled reporter sequence-specific primer (2 min at 95 C, 20 s at 68 C and 10 min at 72 C) and these products were digested with 5U of HpaI (New England Biolabs) for 2h at 37 C. The fragments were purified using Qiaquick PCR columns (Qiagen), analyzed on an ABI 3130xL genetic analyzer (Applied Biosystems) with peak positions identified by using a set of X-rhodamine (ROX)-labeled MapMarker1000 molecular weight standards (BioVentures). The raw capillary electrophoresis data was processed using Attagraph software (Attagene).
# Chain of Hepatocyte nuclear factor 4-alpha (Homo sapiens) (P41235 whole entry, looked up): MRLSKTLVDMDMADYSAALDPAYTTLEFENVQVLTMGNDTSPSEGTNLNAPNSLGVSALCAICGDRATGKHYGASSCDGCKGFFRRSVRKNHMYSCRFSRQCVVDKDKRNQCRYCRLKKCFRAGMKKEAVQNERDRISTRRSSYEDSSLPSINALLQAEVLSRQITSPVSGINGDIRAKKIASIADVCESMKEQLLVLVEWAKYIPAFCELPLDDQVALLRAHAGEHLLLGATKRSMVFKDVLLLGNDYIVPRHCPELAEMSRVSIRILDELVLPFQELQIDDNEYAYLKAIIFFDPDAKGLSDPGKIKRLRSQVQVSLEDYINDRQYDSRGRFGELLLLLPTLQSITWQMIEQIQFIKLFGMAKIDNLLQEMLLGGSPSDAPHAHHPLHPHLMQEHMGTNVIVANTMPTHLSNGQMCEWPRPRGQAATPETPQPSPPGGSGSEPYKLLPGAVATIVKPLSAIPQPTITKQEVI
row,Compound,outcome
1,Cn1cnc([N+](=O)[O-])c1Sc1ncnc2nc[nH]c12,inactive
2,On1ccccc1=S,inactive
3,CC1(C)C(=O)N(Br)C(=O)N1Br,inactive
4,O=C(OC[C@H]1O[C@@H](OC(=O)c2cc(O)c(O)c(OC(=O)c3cc(O)c(O)c(O)c3)c2)[C@H](OC(=O)c2cc(O)c(O)c(OC(=O)c3cc(O)c(O)c(O)c3)c2)[C@@H](OC(=O)c2cc(O)c(O)c(OC(=O)c3cc(O)c(O)c(O)c3)c2)[C@@H]1OC(=O)c1cc(O)c(O)c(OC(=O)c2cc(O)c(O)c(O)c2)c1)c1cc(O)c(O)c(OC(=O)c2cc(O)c(O)c(O)c2)c1,inactive
5,CC(=O)OC[C@H]1O[C@@](COC(C)=O)(O[C@H]2O[C@H](COC(C)=O)[C@@H](OC(C)=O)[C@H](OC(C)=O)[C@H]2OC(C)=O)[C@@H](OC(C)=O)[C@@H]1OC(C)=O,inactive
6,CC[C@H](C)C(=O)O[C@H]1C[C@@H](C)C=C2C=C[C@H](C)[C@H](CC[C@@H]3C[C@@H](O)CC(=O)O3)[C@H]21,inactive
7,COC(=O)CC(=O)OC,inactive
8,COCCOCCOCCOC,inactive
9,Nc1ccc(Nc2ccccc2)cc1,inactive
10,Cn1c(=O)c2c(ncn2C)n(C)c1=O,inactive
11,CC(C)CCCCCCCOC(=O)CCCCC(=O)OCCCCCCCC(C)C,inactive
12,CCCCC(CC)COC(=O)c1ccc(C(=O)OCC(CC)CCCC)cc1 (centres undefined),inactive
13,Fc1ccccc1[C@@H](F)COC1CCC(Nc2ncnc3[nH]ncc23)CC1 (some centres undefined),inactive
14,COC(=O)c1c(Cl)c(Cl)c(C(=O)OC)c(Cl)c1Cl,inactive
15,CCCCC(CC)COC(=O)CCCCCCCCC(=O)OCC(CC)CCCC (centres undefined),inactive
16,Cc1ccc(N)cc1O,inactive
17,COc1cccc(-c2ccc(/C=C\CN3CCCCCC3)cc2Cl)c1,inactive
18,C=CC(=C)CCC=C(C)C,inactive
19,C[C@](N)(Cc1ccc(O)c(O)c1)C(=O)O,inactive
20,O=C1OC(=O)C2C3C=CC(C3)C12 (centres undefined),inactive

row,Compound,outcome
1,COCCOc1cc2cc(C(=O)NC3CCN(C(C)C)CC3)n(CC(=O)Nc3ccc(Cl)cn3)c2cn1,inactive
2,CCCC(=O)OCC,inactive
3,O=C(O)c1cc(N=Nc2ccc(S(=O)(=O)Nc3ccccn3)cc2)ccc1O,inactive
4,O=C(O)c1cccc(N(Cc2cccnc2)c2ccc(OC(F)F)c(OC(F)F)c2)c1,inactive
5,CNCc1ccc(NC(=O)c2c[nH]c3c2C(=O)CCC3)cc1,inactive
6,Cn1c(=O)cc(Oc2ccc(F)cc2F)c2cnc(NCC(C)(C)O)nc21,inactive
7,O=C(O)CCN(C1(C(=O)NO)CCCC1)S(=O)(=O)c1ccc(Oc2ccc(F)cc2)cc1,inactive
8,C1N2CN3CN1CN(C2)C3,inactive
9,CC(C)=CCCC(C)=CC=O,inactive
10,CC[C@H]1CC[C@H](NCc2cc3c(cc2OC)[C@H]2C[C@H]2C(=O)N3C)[C@H](c2ccccc2)N1,inactive
11,CCCN(C1CCN(C(=O)C2CCNCC2)CC1)[C@@H]1CCc2ccc(OC)cc2C1,inactive
12,CCc1cc(SCc2sc(-c3ccc(C(F)(F)F)cc3)nc2CN2CCN(c3ccc(OC)cc3)CC2)ccc1OCC(=O)O,inactive
13,Oc1ccc2c(c1)-c1ccccc1C2,inactive
14,O=c1n(CC2CO2)c(=O)n(CC2CO2)c(=O)n1CC1CO1 (centres undefined),inactive
15,CC(C)=CCCC(C)CCO (centres undefined),inactive
16,CC(C)CCO,inactive
17,CCCCCCCCO,inactive
18,COc1ccc(-n2nc(C(F)F)cc2-c2ccc(S(C)=O)cc2)cc1 (centres undefined),inactive
19,Cc1ccc(S(=O)(=O)O)cc1C,inactive
